These results are taken from PubChem BioAssay.

The first experiment has as its system XIP peptide (Xip251-270). The experiment is described as follows: compounds binding XIP fragment 251-270 – biochemical, small-molecule microarray, fluorescence 635/667 nm, 0.5 µg/mL protein, primary screen (AID 1183). Conditions: fluorescence 635 nm, higher = more signal.
With `CN1C(=O)C2C=CC(C(O)COCc3ccccc3)N(Nc3ccc([N+](=O)[O-])cc3[N+](=O)[O-])C2C1=O` (centres undefined), the composite z-score was 0.544. Still for that read-out and setting: the result for `O=C1O[C@@H](c2ccccc2)[C@@H](c2ccccc2)N2[C@@H](c3ccccc3OCCO)[C@]3(C(=O)Nc4ccc(C#CC5(O)CCCCCC5)cc43)[C@@H](C(=O)N3CCCCCCC3)[C@H]12` reads 0.878; that for `COC(=O)Cn1c(C(=O)N(C)C)cc2c1C[C@H]1CN(C(=O)c3ccccc3)[C@@](Cc3ccccc3)(C(=O)OC)[C@@H]21`, 0.661; that for `CCCCCCc1nc(Cc2cc(OC)c(OC)c(OC)c2)c(C)c2c1[Si](C(C)C)(C(C)C)OC2`, 0.0092. Still for that read-out and setting: in the case of `Cc1ccc(S[C@]2(C(=O)NC(C)C)CC(=O)N(Cc3ccccc3)[C@@H]2c2ccc(CO)cc2)cc1` it was 0.123; in that of `CC(C)[Si](C#Cc1ccccc1)(O[C@H](c1ccccc1)c1cn(Cc2ccccc2)nn1)C(C)C`, 0.877. The same measure, in the same setting: the result for `CCOC(=O)C[C@H]1[C@H](OC(=O)c2cc3ccccc3oc2=O)[C@@H](NC(=O)c2ccc(-c3ccccc3)cc2)c2cc(OCCCO)ccc2N1C(=O)Cc1ccc(OC)cc1` reads 0.437; that for `CC(C)(C)OC(=O)CC[C@@]1(C(=O)N2CCOCC2)N=C(c2ccc(OCCCO)cc2)O[C@@H]1c1ccccc1CN=[N+]=[N-]`, 0.838. Take `CC[C@@H]1C=C(C(=O)O)[C@H](c2cccc(Cl)c2)N1S(=O)(=O)c1ccc(C)cc1`: the composite z-score came to 0.141. On the same count and under the same terms, the result for `COC(=O)[C@H](Cc1ccccc1)N1CC(C)(OC)O[C@@H](Cc2ccccc2)[C@H]1/C=C/C1CC1` (some centres undefined) reads -0.128. Same read-out and setting: the result for `CO[C@H]1O[C@H](CO)[C@@H](OC(=O)Nc2ccccc2)[C@@H]2OC(=O)[C@@H](Cc3ccccc3)C/C=C/C[C@H](Cc3ccccc3)C(=O)O[C@@H]12` reads 0.455; that for `CCCCC=C[C@@H](NC(=O)C(C)(C)C)c1ccccc1`, 0.324. Same read-out and setting: the result for `COc1ccc([Si](C)(C)[C@H]2[C@H](CC(=O)N3CCC[C@H]3CO)O[C@@]3(C(=O)N(Cc4cccc(N5CCCCC5=O)c4)c4ccccc43)[C@@H]2C)cc1` reads 0.714; that for `O=C(NCC(F)(F)F)[C@@H]1c2ccccc2C(=O)N(Cc2cc(C(F)(F)F)cc(C(F)(F)F)c2)[C@H]1c1ccc(CO)cc1`, 0.637. In the case of `CN1C(=O)C2C(C1=O)C1C=C(CCCO)C2C(C2CC2)N1C` (centres undefined), the composite z-score worked out at 0.591. In the case of `C=CCNC(=O)[C@@H]1[C@H]2C(=O)O[C@H](c3ccccc3)[C@H](c3ccccc3)N2[C@H](c2ccc(O)cc2)[C@@]12C(=O)N(C(=O)OCCOC)c1ccc(C#CCC(C(=O)OC)C(=O)OC)cc12`, the composite z-score was found to be 0.756.

In the case of `CCOC(=O)C[C@H]1[C@H](OC(=O)c2cc3ccccc3oc2=O)[C@@H](NC(=O)Cc2ccc(OC)cc2)c2cc(OCCCO)ccc2N1C(=O)Cc1ccc(OC)cc1`, the composite z-score amounted to 0.0609. Same read-out and setting: the result for `COCCCNC(=O)[C@@]1(Cc2ccccc2I)c2ccccc2C(=O)N(Cc2ccccc2C(F)(F)F)[C@H]1c1ccc(CO)cc1` reads 0.854; that for `CC1C2C(CCCO)=CC(C3C(=O)N(C)C(=O)C23)N1Cc1cccc(OC(F)(F)F)c1` (centres undefined), 0.806. Still for that read-out and setting: the result for `CC(C)c1ccc(NN2C(C(O)C(C)c3ccccc3)C=CC3C(=O)N(c4ccccc4)C(=O)C32)cc1` (centres undefined) reads 0.77; that for `CCOC(=O)C[C@H]1[C@H](OC(=O)c2ccccc2-c2ccccc2)[C@@H](NC(=O)CC(C)C)c2cc(OCCCO)ccc2N1C(=O)c1ccccc1`, 0.649.

With `COC(=O)[C@@]1(Cc2ccc(F)cc2)[C@H]2c3cc(C(=O)N(C)C)n(Cc4ccsc4Br)c3C[C@H]2CN1C(=O)c1ccccc1`, the composite z-score came to 0.102. The same measure, in the same setting: in the case of `COCCCNC(=O)[C@@]1(Cc2ccccc2I)c2ccccc2C(=O)N(Cc2ccccc2OC)[C@H]1c1ccc(CO)cc1` it was 0.0714; in that of `COc1ccc([Si](C)(C)[C@H]2[C@H](CC(=O)N3CCC[C@H]3CO)O[C@@]3(C(=O)N(C)c4c(Br)cc(C)cc43)[C@@H]2C)cc1`, 0.341.

Tested on in a further experiment: not listed separately
Put plainly: blood-stage malaria parasite viability loss – strain 3D7, DAPI fluorescence, 100 nL, primary screen (AID 1184).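 Also: parasites grown inside human red blood cells in medium with human serum.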 Particulars: P. falciparum 3D7 growth, 3 d, higher = more signal.
`Cc1ccc(S[C@]2(C(=O)NCc3ccccc3)CC(=O)N(Cc3ccccc3C(F)(F)F)[C@@H]2c2ccc(CO)cc2I)cc1` showed a z-score of 0.0951. Regarding `C=CCNC(=O)[C@@H]1[C@H]2C(=O)O[C@H](c3ccccc3)[C@H](c3ccccc3)N2[C@H](c2ccc(OCCO)cc2)[C@@]12C(=O)Nc1ccc(C#CC3=CCCCC3)cc12`, the z-score is -1.39.

Regarding `Cc1ccc(S[C@]2(C(=O)NCc3ccccc3)CC(=O)N(Cc3ccccc3Cl)[C@@H]2c2ccc(CO)cc2)cc1`, the z-score is -1.2. Consider `COc1cccc(C)c1NC(=O)O[C@H]1[C@H](OC(=O)Nc2ccccc2-c2ccccc2)[C@@H](OC(=O)Nc2ccccc2-c2ccccc2)[C@@H](OC)O[C@@H]1CO`, for which the z-score is -2.26. Still for that read-out and setting: the result for `Cc1ccc(N2C(=O)c3ccccc3[C@@H](C(=O)NCCN3CCOCC3)[C@@H]2c2ccc(CO)cc2)nc1` reads 1.41. Same read-out and setting: the result for `C=CC[C@@]1(C(=O)NCCCOC)N=C(c2ccc(OCCCO)cc2)O[C@@H]1c1ccccc1CN=[N+]=[N-]` reads -2.25.

In the case of `CC(=O)NCCCC[C@@H]1NC(=O)[C@H]2C[C@@H](C(=O)NCCCCCN)[C@@H](c3ccc(O)cc3)N2C1=O`, the z-score came to 0.0481. Still for that read-out and setting: in the case of `C=C(COC)C(=O)CC[C@H](OC(C)=O)c1ccc(CO)o1` it was -0.689; in that of `Cc1cccc([C@H]2C[C@H]3C(Br)=C[C@@]2(CO)C(=O)[C@]32CO2)c1`, 1.54. Still for that read-out and setting: in the case of `[N-]=[N+]=NCc1ccccc1[C@H]1OC(c2ccc(OCCCO)cc2)=N[C@@]1(Cc1ccccc1N=[N+]=[N-])C(N)=O` it was -0.885. Same read-out and setting: in the case of `COc1ccc(C(O)C2C=CC3C(=O)N(c4ccccc4)C(=O)C3N2Nc2ccccc2F)c2ccccc12` (centres undefined) it was 0.482. `CN1C(=O)C2C=CC(C(O)COCc3ccccc3)N(Nc3ccc([N+](=O)[O-])cc3[N+](=O)[O-])C2C1=O` (centres undefined): the z-score was found to be 0.391.

In turn, `O=C1O[C@@H](c2ccccc2)[C@@H](c2ccccc2)N2[C@@H](c3ccccc3OCCO)[C@]3(C(=O)Nc4ccc(C#CC5(O)CCCCCC5)cc43)[C@@H](C(=O)N3CCCCCCC3)[C@H]12` returned a z-score of -2.38. Consider `COC(=O)Cn1c(C(=O)N(C)C)cc2c1C[C@H]1CN(C(=O)c3ccccc3)[C@@](Cc3ccccc3)(C(=O)OC)[C@@H]21`, for which the z-score amounted to 0.645.

`CCCCCCc1nc(Cc2cc(OC)c(OC)c(OC)c2)c(C)c2c1[Si](C(C)C)(C(C)C)OC2` displayed a z-score of -2.76.

For the molecule `Cc1ccc(S[C@]2(C(=O)NC(C)C)CC(=O)N(Cc3ccccc3)[C@@H]2c2ccc(CO)cc2)cc1`, the z-score turned out to be 0.14. As for `CC(C)[Si](C#Cc1ccccc1)(O[C@H](c1ccccc1)c1cn(Cc2ccccc2)nn1)C(C)C`, the z-score was -1.18.

On to `CCOC(=O)C[C@H]1[C@H](OC(=O)c2cc3ccccc3oc2=O)[C@@H](NC(=O)c2ccc(-c3ccccc3)cc2)c2cc(OCCCO)ccc2N1C(=O)Cc1ccc(OC)cc1`, for which the z-score is -0.638.

`CC(C)(C)OC(=O)CC[C@@]1(C(=O)N2CCOCC2)N=C(c2ccc(OCCCO)cc2)O[C@@H]1c1ccccc1CN=[N+]=[N-]` yielded a z-score of -2.12. With `CC[C@@H]1C=C(C(=O)O)[C@H](c2cccc(Cl)c2)N1S(=O)(=O)c1ccc(C)cc1`, the z-score came out at 1.85.

`COC(=O)[C@H](Cc1ccccc1)N1CC(C)(OC)O[C@@H](Cc2ccccc2)[C@H]1/C=C/C1CC1` (some centres undefined) came in with a z-score of 0.291. `CO[C@H]1O[C@H](CO)[C@@H](OC(=O)Nc2ccccc2)[C@@H]2OC(=O)[C@@H](Cc3ccccc3)C/C=C/C[C@H](Cc3ccccc3)C(=O)O[C@@H]12` came in with a z-score of 0.232. Same read-out and setting: in the case of `CCCCC=C[C@@H](NC(=O)C(C)(C)C)c1ccccc1` it was -0.501; in that of `COc1ccc([Si](C)(C)[C@H]2[C@H](CC(=O)N3CCC[C@H]3CO)O[C@@]3(C(=O)N(Cc4cccc(N5CCCCC5=O)c4)c4ccccc43)[C@@H]2C)cc1`, -1.33; in that of `O=C(NCC(F)(F)F)[C@@H]1c2ccccc2C(=O)N(Cc2cc(C(F)(F)F)cc(C(F)(F)F)c2)[C@H]1c1ccc(CO)cc1`, 0.362.

Take `CN1C(=O)C2C(C1=O)C1C=C(CCCO)C2C(C2CC2)N1C` (centres undefined): the z-score came to 0.119. Still for that read-out and setting: the result for `C=CCNC(=O)[C@@H]1[C@H]2C(=O)O[C@H](c3ccccc3)[C@H](c3ccccc3)N2[C@H](c2ccc(O)cc2)[C@@]12C(=O)N(C(=O)OCCOC)c1ccc(C#CCC(C(=O)OC)C(=O)OC)cc12` reads -1.7; that for `CCOC(=O)C[C@H]1[C@H](OC(=O)c2cc3ccccc3oc2=O)[C@@H](NC(=O)Cc2ccc(OC)cc2)c2cc(OCCCO)ccc2N1C(=O)Cc1ccc(OC)cc1`, -0.912. On the same count and under the same terms, in the case of `COCCCNC(=O)[C@@]1(Cc2ccccc2I)c2ccccc2C(=O)N(Cc2ccccc2C(F)(F)F)[C@H]1c1ccc(CO)cc1` it was -0.821; in that of `CC1C2C(CCCO)=CC(C3C(=O)N(C)C(=O)C23)N1Cc1cccc(OC(F)(F)F)c1` (centres undefined), -1.7; in that of `CC(C)c1ccc(NN2C(C(O)C(C)c3ccccc3)C=CC3C(=O)N(c4ccccc4)C(=O)C32)cc1` (centres undefined), -0.119. With `CCOC(=O)C[C@H]1[C@H](OC(=O)c2ccccc2-c2ccccc2)[C@@H](NC(=O)CC(C)C)c2cc(OCCCO)ccc2N1C(=O)c1ccccc1`, the z-score is -0.966. On the same count and under the same terms, the result for `COC(=O)[C@@]1(Cc2ccc(F)cc2)[C@H]2c3cc(C(=O)N(C)C)n(Cc4ccsc4Br)c3C[C@H]2CN1C(=O)c1ccccc1` reads -1.75. `COCCCNC(=O)[C@@]1(Cc2ccccc2I)c2ccccc2C(=O)N(Cc2ccccc2OC)[C@H]1c1ccc(CO)cc1` came in with a z-score of -1.07. In turn, `COc1ccc([Si](C)(C)[C@H]2[C@H](CC(=O)N3CCC[C@H]3CO)O[C@@]3(C(=O)N(C)c4c(Br)cc(C)cc43)[C@@H]2C)cc1` showed a z-score of -1.56.
